# In the library only some 3.9% were active in any assay of this set; here they are far more common.
# D1 agonist = Allosteric Agonists of the Human D1 Dopamine Receptor: qHTS. D(1A) dopamine receptor (Homo sapiens), P21728. HEK293 T-REx D1 cells, calcium flux, agonist mode. activation, % at 2 µM. actives 1% (n = 360,000). AID 504660, 2011; in the data active = activation above about 30%; also: 0% is about no effect
# Target sequence (P21728 whole entry, looked up): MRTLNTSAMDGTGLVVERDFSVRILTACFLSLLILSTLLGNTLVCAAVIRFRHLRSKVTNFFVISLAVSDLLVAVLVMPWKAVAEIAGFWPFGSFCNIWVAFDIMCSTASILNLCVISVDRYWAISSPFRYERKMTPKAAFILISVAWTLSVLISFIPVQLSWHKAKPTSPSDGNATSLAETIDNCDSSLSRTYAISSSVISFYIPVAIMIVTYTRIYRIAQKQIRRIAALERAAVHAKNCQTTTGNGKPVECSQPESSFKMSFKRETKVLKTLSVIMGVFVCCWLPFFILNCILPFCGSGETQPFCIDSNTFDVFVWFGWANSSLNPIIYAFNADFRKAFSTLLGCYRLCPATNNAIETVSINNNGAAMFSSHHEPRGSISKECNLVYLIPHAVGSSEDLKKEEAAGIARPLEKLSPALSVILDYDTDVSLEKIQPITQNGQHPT
#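 Tetracycline-induced HEK293 TREx D1 cells, force-coupled to calcium signalling, were dye-loaded with a no-wash calcium kit. Compound was pin-added after a 10 s baseline. Fluorescence was read kinetically at 1 cycle/s for 180 s, with calcium rises flagged as agonism.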
# USP2a inh = qHTS Assay for Inhibitors of Ubiquitin-specific Protease USP2a Using CHOP2 as the Reporter. Ubiquitin carboxyl-terminal hydrolase 2 (Homo sapiens), O75604. USP2 core, Ub-CHOP2 coupled fluorogenic reporter, 485/531. Potency, µM (series often up to 38.3 µM), for the others: top-dose activity change, negative = inhibition, hits mostly inhibitors. actives 0.01% (n = 330,000);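 also: potency is read from the fitted curve at half-maximal effect; plate controls were DMSO wells for no effect and full inhibition by NEM control for full effect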
#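 Deubiquitinase activity read as fluorescence (485/531 nm) after Ub-CHOP2 cleavage activates the enterokinase reporter on its substrate; USP2 core 10nM, Ub-CHOP2 and substrate 25nM each, 30min compound preincubation then 60min RT; data normalized to NEM, curves fitted.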
# GALK inh = qHTS Assay for Inhibitors of Human Galactokinase (GALK); P51570; Purified GALK, Kinase-Glo residual ATP luminescence; Potency, µM (top dose mostly 57.5 µM), inactives show at the highest dose activity change, negative = inhibition, usual class: inhibitors; actives 0.007% (n = 270,000); AID 1868, 2009; also: potency is read from the fitted curve at half-maximal effect; % is scaled to controls: 0 for no effect and ±100 for the full control effect
#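 ATP-depletion format; final 35 uM ATP, 100 uM D-galactose, 5 nM enzyme; pH 8.0 HEPES/Mg2+ buffer; 60 min RT; luminescence read 10 min after detection reagent.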
# Eya2 phos inh = qHTS Assay for Inhibitors of the Phosphatase Activity of Eya2; Protein phosphatase EYA2 (Homo sapiens), O00167; recombinant Eya2, OMFP fluorescence dephosphorylation (OMFP is methylfluorescein phosphate); Potency, µM (doses to about 76.9 µM), without a hit: at the top dose activity, negative = inhibition, most hits filed as inhibitors; actives 0.006% (n = 330,000); AID 488837, 2010; also: potency is read from the fitted curve at half-maximal effect; % is scaled to controls: 0 for no effect and ±100 for the full control effect
#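 Eya2 (0.2 uM) preincubated 10 min at ambient with compound, then OMFP substrate added at 50 uM; 10 min reaction in 50 mM HEPES pH 7.5, 50 mM NaCl, 5 uM MgCl2, 0.05% BSA, 1 mM DTT. Fluorescence read at Ex 485/Em 525 nm.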
# D1 antag = Antagonist of Human D 1 Dopamine Receptor: qHTS; HEK293 TREx D1 cells, calcium flux, dopamine EC80; stronger effect = lower value; activity change, negative = inhibition, % at 10 µM; actives 3.2% (n = 360,000); AID 504652, 2011; in the data active = activity change below about -30%; also: % is scaled to controls: 0 for no effect and ±100 for the full control effect
#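 Compound effects on dopamine-evoked calcium signalling were measured in tetracycline-induced HEK293 Trex D1 cells. Dopamine at EC80 followed a 180 s compound pre-read, and fluorescence was tracked kinetically for 180 s more.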
# D1 PAM = Potentiators of Human D1 Dopamine Receptor: qHTS; D(1A) dopamine receptor (Homo sapiens), P21728; HEK293 TREx D1 cells, calcium flux, dopamine EC20 potentiation; potentiation, % at 10 µM; actives 0.036% (n = 360,000); AID 504651, 2011; in the data active = potentiation above about 30%; also: 0% is about no effect
# An asterisk follows results filed as active; u = inconclusive; x = no result given. Unless noted, calls follow the shape of the dose curve; as a rule, active = well fitted inhibition curve with a large enough effect; inconclusive = small, poorly fitted or top-dose-only effect, or effect the other way; inactive = flat fitted curve, though single readings scatter.
SMILES,D1 agonist,USP2a inh,GALK inh,Eya2 phos inh,D1 antag,D1 PAM
CSc1nc2ccc(Br)cc2[nH]1,0,3%,7%,-1%,0,4
Cc1ccc(S(=O)(=O)NC(C(=O)Oc2ccc3c(C(F)(F)F)cc(=O)oc3c2)c2ccccc2)cc1 (stereo not drawn),57*,27%,-3%,2%,-9,-6
CCNc1cc(S(=O)(=O)C(F)(F)F)ccc1N,22,-1%,2%,-4%,-38*,-3
N#CC1CC(c2ccc([N+](=O)[O-])cc2)=NN1c1ccc([N+](=O)[O-])cc1 (stereo not drawn),34*,7%,10%,11%,19,-4
CN(C)S(=O)(=O)c1cccc(NC(=O)CSc2nnnn2-c2ccccc2)c1,15,3%,-4%,-1%,-41*,-6
O=C(Cc1ccc(Cl)cc1Cl)Nc1ccc(OC(F)F)c(Cl)c1,14,0%,-2%,0%,-24,-1
CC(=O)Nc1ccc(-c2nnc3n(CC(C)C)c(=O)c4ccccc4n23)cc1,-1,x,x,x,4,2
Cc1ccc(C)c(Cn2c(=O)n(CCCCC(=O)NCc3ccccc3Cl)c(=O)c3ccccc32)c1,2,x,x,x,-3,1
O=C(COC(=O)CCc1nc2ccccc2s1)Nc1cccc(S(=O)(=O)N2CCOCC2)c1,4,-1%,2%,24%,-44*,-7
CC(=O)c1ccc(NC(=O)CC2Oc3ccc(C)cc3NC2=O)cc1 (stereo not drawn),2,x,x,x,-3,-1
Cc1cccc(CNC(=O)CCCN2C(=O)CCn3nc(-c4cccn4C)cc32)c1,0,x,x,x,-2,0
CC(=O)c1c(C)oc2c1cc(NS(=O)(=O)c1ccc(Cl)c(C)c1)c1ccccc12,-1,x,x,x,1,-2
CN1CCC/C1=C/C=C1\SC(=S)NC1=O,81*,u,-1%,u,10,-1
Clc1cccc(-c2ccc3ncnc(NCc4ccc5c(c4)OCO5)c3c2)c1,8,2%,x,4%,22,7
CCOC(=O)C1=CC[C@]2(C)c3c(c4ccccc4n3C)C(=O)C1N2C,2,1%,x,0%,-45*,-8
Cc1cc(S(=O)(=O)N2CCCC(N(C)CCc3ccccn3)C2)c(C)cc1Cl (stereo not drawn),18,1%,0%,-6%,-54*,-15
O=C(Nc1ccccc1)Nc1cccc(C(F)(F)F)c1,22,2%,0%,-6%,-37*,-2
COCCNC(=O)c1ccc2nc(CCc3ccccc3)oc2c1,2,x,x,x,-36*,-5
COc1cc(Cl)c(S(=O)(=O)NCCN2CCOCC2)cc1Cl,2,-1%,0%,11%,0,1
COc1ccc(NC(=O)CC2C(=O)N(c3cccc(OC)c3)C(=O)N2CCc2cccs2)cc1 (stereo not drawn),-1,x,x,x,5,1
O=C(NCc1ccccn1)c1ccc2c(=O)n(CCc3ccccc3)c(=O)[nH]c2c1,9,3%,1%,u,-54*,-10
CCN(CCNC(=O)C1CCN(Cc2nc(-c3cccc(Cl)c3)oc2C)CC1)c1ccccc1,47*,-8%,2%,-7%,-44*,-5
O=C(CSc1nnnn1-c1ccccc1)CC(=O)Nc1ccc(Cl)cc1,7,-12%,0%,-8%,-34*,-5
Cc1ccc(Cn2c(CN3CCC(C(=O)NCCc4ccccc4)CC3)cc3ccccc32)cc1,43*,x,x,x,9,-3
Cc1ccc(NC(=O)Cn2nnc3ccccc3c2=O)cc1C,8,3%,1%,-4%,-40*,-2
SMILES,D1 agonist,USP2a inh,GALK inh,Eya2 phos inh,D1 antag,D1 PAM
C=CCN=c1scc(C)n1/N=C/c1ccc(O)c(O)c1,2,0%,-3%,2%,-50*,-4
Cc1cc(NO)c(C(C)C)cc1N=O,36*,0%,x,2%,-29,-10
CCCN1C(=O)C(Cc2nc3ccccc3c(=O)n2-c2ccc(OC)cc2)c2cc(C)ccc21 (stereo not drawn),2,x,x,x,6,-1
CC(C)N(C(=O)CSc1nc2c([nH]1)c(=O)n(C)c(=O)n2C)c1ccccc1,2,2%,0%,9%,-29,-13
CC(=O)Nc1ccc(NC(=O)c2ccc(C3SCC(=O)N3CCc3ccccc3)cc2)cc1 (stereo not drawn),6,1%,0%,-3%,-52*,-2
CCCCOC(=O)c1ccc(Nc2ncnc3c2cnn3-c2cccc(C)c2)cc1,-2,x,x,x,-3,0
CC(NC(=O)COC(=O)c1ccco1)C12CC3CC(CC(C3)C1)C2 (stereo not drawn),1,x,x,x,-5,4
O=C(c1ccccc1)C1CCN(C(=O)c2ccco2)CC1,2,2%,5%,3%,-3,59*
CC1=CC(=O)C=C(C)C1=NOc1ccccc1[N+](=O)[O-],0,5%,x,-3%,-66*,-2
Cc1cc(Cl)ccc1OCCCC(=O)NC1CCN(C)CC1,23,4%,8%,-4%,-42*,-15
COCCn1c(-c2ccco2)csc1=Nc1cccnc1,1,2%,-4%,9%,6,1
CCOc1ccc(NCc2cccn2-c2nnc(N3CCC(C(=O)NCc4ccccc4Cl)CC3)s2)cc1,-1,x,x,x,0,-1
COc1ccc(OC)c(/C=C(\C#N)c2nc(-c3ccc(F)cc3)cs2)c1,42*,x,x,x,15,-5
CCOC(=O)N1CCN(C(=O)c2ccc3c(c2)N(Cc2ccccc2)CCS3)CC1,4,2%,x,-7%,-34*,-4
CC(CC(=O)NC1CCCC1)c1ccccc1 (stereo not drawn),1,1%,-4%,5%,7,-8
Cc1c(-n2cc(C(=O)c3ccccc3O)cc(C#N)c2=O)c(=O)n(-c2ccccc2)n1C,36*,0%,1%,-2%,-6,-12
Cc1ccc(NC(=O)CN2C(=O)CCn3nc(-c4cccn4C)cc32)cc1,1,x,x,x,-1,1
CC(=O)c1ccc(OCc2cc(C(=O)N(C)C3CCOC3)no2)cc1 (stereo not drawn),2,2%,-4%,15%,1,-10

# Source: PubChem BioAssay
